Laboratory results taken from the OligoGym collection.

biological target: IPO9; experiment: pooled miR-30 sensor sort-seq; sequence = guide strand; settings: shRNA
Further: reference of the scale not given here.

| Sequence | sensor-assay potency score (higher = more potent) |
| --- | --- |
| TTGTATTTCGTACTACTGTTGT | -0.494 |
| TATAGGAGAATGTATCATCATC | -0.789 |
| TTTTTGGCTGACTTAGAGCGGG | -0.902 |
| TTTGTATTTCGTACTACTGTTG | -0.688 |
| TTTGCTTATCGATTCTCTCAAC | -1.05 |
| TTGCTTTCCATGCTTGCTGTGA | -0.476 |
| TTACAGAGTGCCACAGAGCTGA | -0.313 |
| TTGTCATCTGCATTGATGCCAT | -0.517 |
| TTCTAGCTGAGTGTGCACCAGA | -0.519 |
| TATTGTTTCAAGATGACTGATG | -0.429 |
| TTATCGATTCTCTCAACCCATT | -1.16 |

biological target: IQCF1; experiment: as above; settings: shRNA

| Sequence | sensor-assay potency score (higher = more potent) |
| --- | --- |
| TTGATCTTGGTGGCTACCGTAT | -0.916 |
| TGGAGTTTTAGCCTCTGCCTTT | -0.954 |
| ATACACTCTGTCACAATGCAAG | -1.11 |
| TAGCCTCTGCCTTTGACTCTGC | -0.296 |
| TTTGAGGGTTCCTTCGTCTTTT | -0.864 |
| ATCTTTGTCAGAGAGCTTCTTT | 0.163 |
| TTCTTCAGAATCTTGGACAGTA | 0.482 |
| TTGTCCACTGTCTGTGTCTCAA | -0.831 |
| TACCGTATCTTTGTCAGAGAGC | -0.874 |
| TTGGCTGTGACTCTGTACTGGC | -0.0836 |
| TTTCTCATTGGCATTGTCCACT | -0.377 |
| TTGAGCACCTGGCAATAGCGTC | -1.02 |

biological target: IQCJ; experiment: as above; settings: shRNA

| Sequence | sensor-assay potency score (higher = more potent) |
| --- | --- |
| TTGAGAGTATGTATGAACCCAG | 0.0169 |
| TCCATCATTAACTTGTTCTAGA | -0.697 |
| TTCCATCATTAACTTGTTCTAG | -0.41 |
| TCGCTGAATGATTTTCACCTTT | -0.759 |
| TTTTCCATCATTAACTTGTTCT | -0.253 |
| TCTCTGAGGAGACAGAGGGTGG | -1.51 |
| TAGAGGATTCTGCAATCTTTTC | -1.5 |
| TCGGAGAAGGTGTTCATGCTGA | -0.401 |
| TTCTCTGAGGAGACAGAGGGTG | -0.857 |
| ATATTTTCCATCATTAACTTGT | 0.105 |
| TAGAGAAGAATCACCTTCCTTC | 0.583 |

biological target: IREB2; experiment: as above; settings: shRNA

| Sequence | sensor-assay potency score (higher = more potent) |
| --- | --- |
| TTATGTGTGAATCTGTGCCGAC | -0.0474 |
| TAAAGTAAGAGAAACTGGCAGA | -0.195 |
| TTCATCATCATTTACATCCATG | -0.574 |
| TCAACTGTAAGATCTGTCGGAC | 0.203 |
| TATTGTAGTTCGATCAACTATA | -0.8 |
| TTTAGATACATCGAAGAACTTC | -0.321 |
